Test results published in publication PMC7862700, “An all-to-all approach to the identification of sequence-specific readers for epigenetic DNA modifications on cytosine”.

How the values were obtained:
Assay in all cases: DAPPL (digital affinity profiling via proximity ligation, sequencing); 10 mM Tris-HCl pH 7.5, 50 mM NaCl, 1 mM DTT, 4% glycerol, room temperature, 30 min; GST-TFs on glutathione beads, 16-mer random dsDNA library, 0.1% formaldehyde crosslink after washing; high values mean tight binding
FEV = target: T1, FEV (Homo sapiens, UniProt Q99581 1-238); conditions: protein: recombinant; tags: N-terminal GST; dsDNA, one strand shown
T1 sequence: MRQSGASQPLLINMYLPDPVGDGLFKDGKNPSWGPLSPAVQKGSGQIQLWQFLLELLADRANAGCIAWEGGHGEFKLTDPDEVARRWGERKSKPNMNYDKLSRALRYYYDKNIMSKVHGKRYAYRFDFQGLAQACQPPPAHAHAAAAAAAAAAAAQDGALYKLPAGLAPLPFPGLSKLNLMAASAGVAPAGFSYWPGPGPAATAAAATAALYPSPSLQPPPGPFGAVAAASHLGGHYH
How it was run: (§1)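 Pools of DNA-barcoded human transcription factors, expressed in yeast as GST fusions on glutathione beads and combined with a tag-only sample, were incubated with 200 nmole of a 16-mer random double-stranded DNA library. Incubation took 30 min at room temperature in Tris/NaCl/DTT/glycerol buffer and was followed by washing, 0.1% formaldehyde crosslinking, proximity ligation (BsaI/T4 ligase, 1 h, 37 °C), PCR amplification and sequencing on an Illumina NextSeq500. Binding signal is the ratio of a hexamer's read frequency for a factor to its frequency for the tag-only sample.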

ETV5 = ETV5 (Homo sapiens, UniProt P41161 1-510); conditions: protein: recombinant; tags: N-terminal GST; dsDNA, one strand shown
How it was run: as §1

HSF1 = HSF1 (Homo sapiens, UniProt Q00613 1-529); conditions: protein: recombinant; tags: N-terminal GST; chain copies: 3; dsDNA, one strand shown
How it was run: as §1

SPIC = target: T2, SPIC (Homo sapiens, UniProt Q8N5J4 1-248); conditions: protein: recombinant; tags: N-terminal GST; dsDNA, one strand shown
T2 sequence: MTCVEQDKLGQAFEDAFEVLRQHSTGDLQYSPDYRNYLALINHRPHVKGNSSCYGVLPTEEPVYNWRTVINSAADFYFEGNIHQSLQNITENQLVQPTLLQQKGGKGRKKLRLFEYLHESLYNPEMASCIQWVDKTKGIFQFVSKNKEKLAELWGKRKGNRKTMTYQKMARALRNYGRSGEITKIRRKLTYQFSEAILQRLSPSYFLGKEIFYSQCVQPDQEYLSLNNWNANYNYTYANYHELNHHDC
How it was run: as §1

ELF4 = ELF4 (Homo sapiens, UniProt Q99607 1-663); conditions: protein: recombinant; tags: N-terminal GST; dsDNA, one strand shown
How it was run: as §1

ELK4 = target: T3, ELK4 (Homo sapiens, UniProt P28324-2 1-405); conditions: protein: recombinant; tags: N-terminal GST; dsDNA, one strand shown
T3 sequence: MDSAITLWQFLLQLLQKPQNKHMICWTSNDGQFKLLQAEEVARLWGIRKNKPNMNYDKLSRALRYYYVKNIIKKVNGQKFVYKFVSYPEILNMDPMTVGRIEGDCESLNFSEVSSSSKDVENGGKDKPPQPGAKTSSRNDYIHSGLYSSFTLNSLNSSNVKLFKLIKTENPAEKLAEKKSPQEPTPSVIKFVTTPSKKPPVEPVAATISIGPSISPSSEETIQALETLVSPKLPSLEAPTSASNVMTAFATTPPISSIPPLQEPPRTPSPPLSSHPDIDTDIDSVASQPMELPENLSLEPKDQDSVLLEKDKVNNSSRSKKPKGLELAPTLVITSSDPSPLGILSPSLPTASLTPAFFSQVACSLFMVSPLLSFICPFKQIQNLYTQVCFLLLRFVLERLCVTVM
How it was run: as §1

ETV2 = target: T4, ETV2 (Homo sapiens, UniProt O00321 1-342); conditions: protein: recombinant; tags: N-terminal GST; dsDNA, one strand shown
T4 sequence: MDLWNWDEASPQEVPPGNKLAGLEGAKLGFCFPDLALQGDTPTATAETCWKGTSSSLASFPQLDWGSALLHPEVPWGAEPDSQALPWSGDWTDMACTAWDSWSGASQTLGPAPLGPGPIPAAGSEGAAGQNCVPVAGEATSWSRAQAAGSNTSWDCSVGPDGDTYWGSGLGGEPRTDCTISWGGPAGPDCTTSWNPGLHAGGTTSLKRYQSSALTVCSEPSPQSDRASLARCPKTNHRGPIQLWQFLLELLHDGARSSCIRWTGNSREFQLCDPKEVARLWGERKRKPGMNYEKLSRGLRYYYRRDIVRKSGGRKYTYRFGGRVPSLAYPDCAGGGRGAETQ
How it was run: as §1

ELF3 = target: T5, ELF3 (Homo sapiens, UniProt P78545 1-371); conditions: protein: recombinant; tags: N-terminal GST; dsDNA, one strand shown
T5 sequence: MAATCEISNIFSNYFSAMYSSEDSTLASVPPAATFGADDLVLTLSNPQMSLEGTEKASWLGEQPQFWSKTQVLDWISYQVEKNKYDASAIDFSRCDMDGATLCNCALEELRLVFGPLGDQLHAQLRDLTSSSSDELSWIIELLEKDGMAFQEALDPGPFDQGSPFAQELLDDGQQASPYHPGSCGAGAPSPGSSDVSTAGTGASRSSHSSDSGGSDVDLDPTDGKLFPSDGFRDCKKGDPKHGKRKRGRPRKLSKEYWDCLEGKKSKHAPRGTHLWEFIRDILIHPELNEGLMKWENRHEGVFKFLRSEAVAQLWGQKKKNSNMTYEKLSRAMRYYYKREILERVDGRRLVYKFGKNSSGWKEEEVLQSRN
How it was run: as §1

CRX = CRX (Homo sapiens, UniProt O43186 1-299); conditions: protein: recombinant; tags: N-terminal GST; dsDNA, one strand shown
How it was run: as §1

ETV1 = ETV1 (Homo sapiens, UniProt P50549 1-477); conditions: protein: recombinant; tags: N-terminal GST; dsDNA, one strand shown
How it was run: as §1

Chain of ETV1 (P50549 whole entry): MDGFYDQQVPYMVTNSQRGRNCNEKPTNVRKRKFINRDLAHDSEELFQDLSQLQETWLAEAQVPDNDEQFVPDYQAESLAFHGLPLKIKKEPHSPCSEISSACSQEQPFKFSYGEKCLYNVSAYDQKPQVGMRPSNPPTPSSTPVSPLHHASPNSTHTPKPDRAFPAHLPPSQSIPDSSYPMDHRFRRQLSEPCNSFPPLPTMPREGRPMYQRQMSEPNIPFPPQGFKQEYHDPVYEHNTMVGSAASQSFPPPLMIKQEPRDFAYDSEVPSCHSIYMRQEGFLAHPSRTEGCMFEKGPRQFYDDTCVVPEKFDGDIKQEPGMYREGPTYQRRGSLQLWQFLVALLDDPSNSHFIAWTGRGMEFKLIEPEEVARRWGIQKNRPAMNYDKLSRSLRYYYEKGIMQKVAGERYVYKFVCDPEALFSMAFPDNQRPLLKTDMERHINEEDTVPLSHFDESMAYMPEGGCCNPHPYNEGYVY
Chain of ELF4 (Q99607 whole entry): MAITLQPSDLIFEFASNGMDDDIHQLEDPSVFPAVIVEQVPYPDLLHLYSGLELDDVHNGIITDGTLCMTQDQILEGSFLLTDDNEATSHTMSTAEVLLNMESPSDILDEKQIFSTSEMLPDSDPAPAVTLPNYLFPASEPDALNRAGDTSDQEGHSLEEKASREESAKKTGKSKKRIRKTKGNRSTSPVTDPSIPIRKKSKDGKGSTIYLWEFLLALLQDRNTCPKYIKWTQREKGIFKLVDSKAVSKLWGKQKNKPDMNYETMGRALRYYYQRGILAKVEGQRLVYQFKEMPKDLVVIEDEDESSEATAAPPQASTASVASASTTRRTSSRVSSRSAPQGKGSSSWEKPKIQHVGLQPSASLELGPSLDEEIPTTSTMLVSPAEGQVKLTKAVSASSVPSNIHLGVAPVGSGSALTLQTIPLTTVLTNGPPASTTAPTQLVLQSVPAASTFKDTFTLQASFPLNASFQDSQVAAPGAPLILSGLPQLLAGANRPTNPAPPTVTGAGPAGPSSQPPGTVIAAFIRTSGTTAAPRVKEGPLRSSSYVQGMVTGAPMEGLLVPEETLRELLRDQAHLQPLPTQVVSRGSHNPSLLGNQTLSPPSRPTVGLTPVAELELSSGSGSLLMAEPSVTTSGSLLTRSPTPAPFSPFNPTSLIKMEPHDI
Chain of ETV5 (P41161 whole entry): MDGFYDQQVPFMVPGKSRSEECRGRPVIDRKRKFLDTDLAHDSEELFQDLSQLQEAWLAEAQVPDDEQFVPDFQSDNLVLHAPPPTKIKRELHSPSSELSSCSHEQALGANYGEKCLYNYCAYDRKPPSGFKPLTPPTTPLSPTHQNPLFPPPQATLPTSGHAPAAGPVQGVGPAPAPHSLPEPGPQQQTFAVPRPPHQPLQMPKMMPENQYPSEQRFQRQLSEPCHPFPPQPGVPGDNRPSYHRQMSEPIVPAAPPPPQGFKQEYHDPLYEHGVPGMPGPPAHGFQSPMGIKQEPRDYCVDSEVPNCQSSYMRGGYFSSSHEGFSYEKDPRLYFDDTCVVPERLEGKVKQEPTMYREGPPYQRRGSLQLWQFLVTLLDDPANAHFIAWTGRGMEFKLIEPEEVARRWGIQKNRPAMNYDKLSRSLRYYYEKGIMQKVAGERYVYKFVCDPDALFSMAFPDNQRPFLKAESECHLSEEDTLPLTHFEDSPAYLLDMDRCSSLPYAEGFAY
Chain of CRX (O43186 whole entry): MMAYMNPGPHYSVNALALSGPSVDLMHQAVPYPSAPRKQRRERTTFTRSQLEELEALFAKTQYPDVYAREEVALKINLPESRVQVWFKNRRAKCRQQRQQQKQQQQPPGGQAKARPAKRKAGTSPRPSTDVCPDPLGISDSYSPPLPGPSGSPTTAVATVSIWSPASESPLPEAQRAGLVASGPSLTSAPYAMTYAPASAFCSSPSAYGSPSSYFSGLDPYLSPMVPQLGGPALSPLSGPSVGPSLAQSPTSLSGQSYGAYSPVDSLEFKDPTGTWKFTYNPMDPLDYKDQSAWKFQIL
Chain of HSF1 (Q00613 whole entry): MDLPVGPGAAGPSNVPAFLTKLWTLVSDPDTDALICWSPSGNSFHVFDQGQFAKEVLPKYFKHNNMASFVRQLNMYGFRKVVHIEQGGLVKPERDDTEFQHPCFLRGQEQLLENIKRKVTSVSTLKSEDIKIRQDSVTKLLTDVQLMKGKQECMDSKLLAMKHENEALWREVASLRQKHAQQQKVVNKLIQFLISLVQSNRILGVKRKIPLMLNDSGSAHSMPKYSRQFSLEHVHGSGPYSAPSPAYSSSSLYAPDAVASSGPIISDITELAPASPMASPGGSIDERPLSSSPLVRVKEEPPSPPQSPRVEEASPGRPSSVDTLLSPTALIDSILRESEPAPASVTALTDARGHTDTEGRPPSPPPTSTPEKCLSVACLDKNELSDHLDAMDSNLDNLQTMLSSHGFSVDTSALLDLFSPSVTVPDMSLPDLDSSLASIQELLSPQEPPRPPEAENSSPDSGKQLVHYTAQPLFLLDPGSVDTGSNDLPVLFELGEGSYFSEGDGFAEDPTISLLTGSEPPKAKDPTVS

Sequence | binding signal (FEV) | binding signal (ETV5) | binding signal (HSF1) | binding signal (SPIC) | binding signal (ELF4) | binding signal (ELK4) | binding signal (ETV2) | binding signal (ELF3) | binding signal (CRX) | binding signal (ETV1)
TTGCAT | 1.35 fold enrichment (6-mer frequency, TF over GST control) | 1.39 fold enrichment (6-mer frequency, TF over GST control) | 1.3 fold enrichment (6-mer frequency, TF over GST control) | 1.59 fold enrichment (6-mer frequency, TF over GST control) | 1.4 fold enrichment (6-mer frequency, TF over GST control) | 1.31 fold enrichment (6-mer frequency, TF over GST control) | 1.53 fold enrichment (6-mer frequency, TF over GST control) | 1.38 fold enrichment (6-mer frequency, TF over GST control) | 1.33 fold enrichment (6-mer frequency, TF over GST control) | 1.5 fold enrichment (6-mer frequency, TF over GST control)
AACCTA | 1.08 fold enrichment (6-mer frequency, TF over GST control) | 1.03 fold enrichment (6-mer frequency, TF over GST control) | 1.18 fold enrichment (6-mer frequency, TF over GST control) | 1.03 fold enrichment (6-mer frequency, TF over GST control) | 1.15 fold enrichment (6-mer frequency, TF over GST control) | 1.07 fold enrichment (6-mer frequency, TF over GST control) | 1.27 fold enrichment (6-mer frequency, TF over GST control) | 1.16 fold enrichment (6-mer frequency, TF over GST control) | 1.2 fold enrichment (6-mer frequency, TF over GST control) | 1.1 fold enrichment (6-mer frequency, TF over GST control)
TTCGGT | 1.16 fold enrichment (6-mer frequency, TF over GST control) | 1.23 fold enrichment (6-mer frequency, TF over GST control) | 1.22 fold enrichment (6-mer frequency, TF over GST control) | 1.34 fold enrichment (6-mer frequency, TF over GST control) | 1.17 fold enrichment (6-mer frequency, TF over GST control) | 1.21 fold enrichment (6-mer frequency, TF over GST control) | 1.13 fold enrichment (6-mer frequency, TF over GST control) | 1.04 fold enrichment (6-mer frequency, TF over GST control) | 1 fold enrichment (6-mer frequency, TF over GST control) | 1.23 fold enrichment (6-mer frequency, TF over GST control)
TACTCT | 1.33 fold enrichment (6-mer frequency, TF over GST control) | 1.45 fold enrichment (6-mer frequency, TF over GST control) | 1.37 fold enrichment (6-mer frequency, TF over GST control) | 1.28 fold enrichment (6-mer frequency, TF over GST control) | 1.42 fold enrichment (6-mer frequency, TF over GST control) | 1.44 fold enrichment (6-mer frequency, TF over GST control) | 1.43 fold enrichment (6-mer frequency, TF over GST control) | 1.49 fold enrichment (6-mer frequency, TF over GST control) | 1.6 fold enrichment (6-mer frequency, TF over GST control) | 1.47 fold enrichment (6-mer frequency, TF over GST control)
CCTTTT | 1.68 fold enrichment (6-mer frequency, TF over GST control) | 1.56 fold enrichment (6-mer frequency, TF over GST control) | 1.37 fold enrichment (6-mer frequency, TF over GST control) | 1.83 fold enrichment (6-mer frequency, TF over GST control) | 1.64 fold enrichment (6-mer frequency, TF over GST control) | 1.58 fold enrichment (6-mer frequency, TF over GST control) | 1.38 fold enrichment (6-mer frequency, TF over GST control) | 1.68 fold enrichment (6-mer frequency, TF over GST control) | 1.36 fold enrichment (6-mer frequency, TF over GST control) | 1.6 fold enrichment (6-mer frequency, TF over GST control)
TTACTA | 1.14 fold enrichment (6-mer frequency, TF over GST control) | 1.22 fold enrichment (6-mer frequency, TF over GST control) | 1.79 fold enrichment (6-mer frequency, TF over GST control) | 1.38 fold enrichment (6-mer frequency, TF over GST control) | 1.3 fold enrichment (6-mer frequency, TF over GST control) | 1.32 fold enrichment (6-mer frequency, TF over GST control) | 1.34 fold enrichment (6-mer frequency, TF over GST control) | 1.25 fold enrichment (6-mer frequency, TF over GST control) | 2.18 fold enrichment (6-mer frequency, TF over GST control) | 1.23 fold enrichment (6-mer frequency, TF over GST control)
CTTAGC | 1.12 fold enrichment (6-mer frequency, TF over GST control) | 1.18 fold enrichment (6-mer frequency, TF over GST control) | 1.47 fold enrichment (6-mer frequency, TF over GST control) | 1.35 fold enrichment (6-mer frequency, TF over GST control) | 1.28 fold enrichment (6-mer frequency, TF over GST control) | 1.21 fold enrichment (6-mer frequency, TF over GST control) | 1.3 fold enrichment (6-mer frequency, TF over GST control) | 1.07 fold enrichment (6-mer frequency, TF over GST control) | 2.17 fold enrichment (6-mer frequency, TF over GST control) | 1.24 fold enrichment (6-mer frequency, TF over GST control)
